High-throughput results: PubChem BioAssay, several laboratories
ABHD5-PLIN5 inh: ABHD5-PLIN5 interaction inhibitors, primary screen, cell lysate, split luciferase complementation, luminescence | Perilipin-5 (Homo sapiens) + 1-acylglycerol-3-phosphate O-acyltransferase ABHD5 (Homo … | Split G. princeps luciferase complementation, 4 h | inhibition, % at 4 µM | 360,000 compounds, 0.78% hits | AID 602281, 2012;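 active = inhibition above the mean inhibition across every tested compound plus 3 SD, cut at about 22% in these data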;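 also: 0% = DMSO only wells and the 100% control is not disclosed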
Target sequence (Q00G26 whole entry, looked up): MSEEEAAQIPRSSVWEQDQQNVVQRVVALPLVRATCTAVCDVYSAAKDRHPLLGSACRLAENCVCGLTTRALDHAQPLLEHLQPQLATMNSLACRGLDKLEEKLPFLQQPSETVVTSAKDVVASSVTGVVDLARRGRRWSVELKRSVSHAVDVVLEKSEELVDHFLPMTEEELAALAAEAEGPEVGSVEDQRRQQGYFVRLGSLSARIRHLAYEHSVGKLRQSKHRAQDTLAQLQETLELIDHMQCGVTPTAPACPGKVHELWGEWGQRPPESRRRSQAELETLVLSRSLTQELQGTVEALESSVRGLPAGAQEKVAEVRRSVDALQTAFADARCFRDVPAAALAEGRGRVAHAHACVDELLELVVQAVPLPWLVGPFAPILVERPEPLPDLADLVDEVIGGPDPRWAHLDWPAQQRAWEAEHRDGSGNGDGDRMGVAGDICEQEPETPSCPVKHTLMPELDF
Target sequence (Q8WTS1 whole entry, looked up): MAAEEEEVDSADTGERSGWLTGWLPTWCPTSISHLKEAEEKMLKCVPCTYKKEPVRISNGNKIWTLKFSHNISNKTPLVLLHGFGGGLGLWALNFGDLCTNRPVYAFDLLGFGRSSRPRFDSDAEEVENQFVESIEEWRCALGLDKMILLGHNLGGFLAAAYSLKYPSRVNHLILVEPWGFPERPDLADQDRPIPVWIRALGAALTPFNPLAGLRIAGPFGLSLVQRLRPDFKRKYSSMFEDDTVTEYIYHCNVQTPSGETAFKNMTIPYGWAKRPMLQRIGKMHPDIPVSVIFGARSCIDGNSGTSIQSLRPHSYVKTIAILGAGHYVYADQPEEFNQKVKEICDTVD
HIF-2a block: HIF-2a reporter inhibitors, primary screen, luminescence, 786-0 RCC cells. 786-0 RCC cells HIF-2a reporter, luciferase luminescence, overnight. inhibition, % at 18.8 µM. 360,000 compounds, 0.72% hits;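 active = inhibition of the luminescence signal of 40% or more relative to plate controls, in a single-dose primary screen at 18.75 µM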
Mdm2-MdmX inh: inhibitors of human Mdm2-MdmX association, primary screen, cell-based, luminescence, split luciferase, SaOS-2, uHTS. Protein Mdm4 (Homo sapiens) + E3 ubiquitin-protein ligase Mdm2 (Homo sapiens), …. AID 485346, 2010. inhibition, % at 8 µM. 330,000 compounds, 3% hits. SaOS-2 split-luciferase Mdm2/MdmX complementation;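 active = inhibition of at least 50% at 8 µM in the primary screen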
Peg3 prom inh: Peg3 promoter-driven luciferase inhibitors, primary screen, cell-based, HeLa, luciferase luminescence. HeLa PEG-Prom luciferase reporter, overnight. inhibition, % at 20 µM. 360,000 compounds, 1.7% hits. AID 588405, 2011;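 active = inhibition of at least 50% at 20 µM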
CF NFkB block: inhibitors of PAF-induced NF-kB signaling, primary screen, cell-based, GFP fluorescence, uHTS. inhibition, % at 5 µM. KKLEB NF-kB-GFP reporter, GFP fluorescence overnight. AID 588850, 2011. 360,000 compounds, 0.86% hits;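 active = at least 50% inhibition at 5 µM, scaled per plate between neutral and stimulator controls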;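 also: PAF is a Pseudomonas aeruginosa culture filtrate used as stimulus; plate controls were PAF-stimulated DMSO wells for no effect and unstimulated DMSO wells for full effect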
KKLEB cytotox: cytotoxicity in KKLEB CF airway cells, primary screen, cytotoxicity control for CF NF-kB inhibitor project, cell-based, uHTS, fluorescence assay plates; KKLEB CF airway cells viability, ATPlite luminescence, overnight; active compounds read low; cells stimulated with P. aeruginosa culture filtrate; activity change (cytotoxicity), % at 5 µM; 360,000 compounds, 0.36% hits;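 active = corrected activity change at or below -50% at 5 µM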
Mdm2 MdmX conf-1: Mdm2-MdmX complex disruptors, retested hits, confirmation, luminescence, single concentration | shares compounds with Mdm2-MdmX inh | Mdm2-MdmX binding, luminescent assay | inhibition, % at 8 µM | 10,000 compounds, 55% hits | AID 489028, 2010
FLuc counter: full-length luciferase signal inhibition, confirmation, counter-screen for Mdm2/MdmX interaction inhibitor project, cell-based, single concentration, SaOS-2 | shares compounds with Mdm2-MdmX inh | SaOS-2 full-length luciferase counterscreen, luminescence | inhibition, % at 8 µM | 6,200 compounds, 77% hits;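 active = mean inhibition at 8 µM reaching about 37%, which flags the compound as non-specific, limit read from the data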;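 also: p53-null SaOS-2 cells with luciferase driven by a doxycycline-inducible promoter; compound on cells about two nights before reading with doxycycline added after day one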
CF NFkB conf: inhibitors of PAF-induced NF-kB signaling, retest, confirmation, cell-based, GFP fluorescence, single concentration; shares compounds with CF NFkB block; KKLEB CF airway cells, overnight; inhibition, % at 5 µM; 1,300 compounds, 64% hits; AID 602472, 2012;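 also: stimulus PAF is a Pseudomonas aeruginosa filtrate and not platelet activating factor; plate controls were DMSO wells with stimulus for no effect and unstimulated DMSO wells for full effect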
ABHD5-PLIN5 conf: ABHD5-PLIN5 interaction inhibitors, confirmation, biochemical, luminescence. inhibition, % at 4 µM. 2,200 compounds, 67% hits. AID 651612, 2012. shares compounds with ABHD5-PLIN5 inh; in the data active = inhibition above about 23%;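 also: 0% = DMSO vehicle wells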
HNF4 split-luc: HNF4 dimerization inhibitors, counter-screen for ABHD5-PLIN5 interaction inhibitor project, biochemical, split-luciferase complementation, luminescence; shares compounds with ABHD5-PLIN5 inh; 2,200 compounds, 77% hits; inhibition, % at 4 µM; AID 651674, 2012;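 active = mean inhibition across replicate wells exceeding the computed hit threshold, cut at about 13% in these data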;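 also: light from luciferase halves that rejoin when HNF4 fusion proteins dimerize; 0% = DMSO only wells and the 100% control is not given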
Mdm2 MdmX conf-2: retested Mdm2-MdmX interaction blockers, confirmation, cell-based, luminescence, single concentration, set 2 | inhibition, % at 8 µM | SaOS-2 split-luciferase Mdm2/MdmX complementation | 740 compounds, 99% hits | shares compounds with HIF-2a block | AID 504601, 2011;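 active = mean inhibition of the luminescence signal across two replicates at or above 26 percent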
HIF-2a conf: HIF-2a reporter inhibitor retest, confirmation, luminescence, 786-0 RCC cells. HIF-2a luciferase reporter luminescence, overnight. shares compounds with HIF-2a block. inhibition, % at 18.8 µM. 1,800 compounds, 56% hits;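 active = mean inhibition across four replicates of at least 40 percent at the single tested concentration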
HIF-1a cs: HIF-1a luciferase reporter signal reduction – MiaPaCa-2 cells, single concentration, counter-screen for HIF-2a inhibitor project, confirmation | shares compounds with HIF-2a block | MiaPaCa-2 HIF-1a luciferase reporter, desferoxamine, overnight | inhibition, % at 18.8 µM | 1,800 compounds, 72% hits | AID 651589, 2012;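 active = mean inhibition of the reporter signal across four replicates at the single tested dose of 50% or more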
* hit, by the source's call. In the library only some 4.6% were active in any assay of this set; here they are far more common. Rule as the data show it, unless noted: active = inhibition above about 40%; inactive = the rest.

COc1cc(/C=C/C(=O)c2ccc3c(c2)OCCO3)cc(OC)c1OC was read as ABHD5-PLIN5 inh 15, HIF-2a block 56*, Mdm2-MdmX inh 67*, Peg3 prom inh 31, CF NFkB block 33, KKLEB cytotox -12, Mdm2 MdmX conf-1 46*, FLuc counter 66*, HIF-2a conf 48* and HIF-1a cs 101*.
For O=C(O)C(Cc1ccccc1)N1C(=O)CCC1=O (stereo not drawn) the results were ABHD5-PLIN5 inh -4, HIF-2a block 6, Mdm2-MdmX inh 17, Peg3 prom inh 9, CF NFkB block 10 and KKLEB cytotox 0.
`c1csc(C2=Nn3c(nnc3-c3ccncc3)SC2)c1` gave ABHD5-PLIN5 inh -1, HIF-2a block -1, Mdm2-MdmX inh 75*, Peg3 prom inh -12, CF NFkB block 66*, KKLEB cytotox -16, Mdm2 MdmX conf-1 80*, FLuc counter 51* and Mdm2 MdmX conf-2 93*.
For Cn1nnnc1Sc1ncnc2scc(-c3ccc(C#N)cc3)c12 the results were ABHD5-PLIN5 inh 11, HIF-2a block 90*, Mdm2-MdmX inh 87*, Peg3 prom inh 103*, CF NFkB block 77*, KKLEB cytotox -48, Mdm2 MdmX conf-1 79*, FLuc counter 60*, CF NFkB conf 3, Mdm2 MdmX conf-2 103*, HIF-2a conf 94* and HIF-1a cs 107*.
`CCOC(=O)C1=C(COC(=O)COc2ccc(C(=O)CC)cc2)NC(=O)NC1C` (stereo not drawn) gave ABHD5-PLIN5 inh 0, HIF-2a block 10, Mdm2-MdmX inh 17, Peg3 prom inh -3, CF NFkB block -8 and KKLEB cytotox -12.
